# Screening data deposited in PubChem BioAssay by National Center for Advancing Translational Sciences (NCATS).
# A selection: hits, their analogues and other compounds. The true share with any hit is near 11%.
# SW480 rereplic – DNA re-replication induction in SW480 cells; SW480 DNA re-replication, Hoechst DNA content imaging, 48 h; Potency, µM (highest dose often 46.1 µM), without a hit: top-dose re-replication activation, hits mostly activators; 1.8% of 340,000 active; AID 624297; note: potency is the fitted concentration of half-maximal effect; % of control where 0% means no effect; nearly all actives have a fitted effect of over 55% in size
#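 250 cells/well; 23 nL cpd via pin tool; 48 hr, 37 C, 5% CO2; Hoechst 40 min; imager read of total nuclear intensity, ex 405/em 500-530 nm.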
# IL1B secr inh – blocks inflammasome-driven IL-1 beta release | THP-1 LPS/ATP IL-1B secretion, AlphaLISA, 16 h; stronger effect = lower value | activity change, % at 57.5 µM | 4.7% of 360,000 active | AID 743279; in the data active = activity change below about -50%; inconclusive = mostly about -30% to -49%; note: % is set by controls: 0 for no effect and ±100 for the full control effect
#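 Secreted IL-1B measured by AlphaLISA bead assay after 16 h compound exposure of THP-1 cells; compounds (final up to 57.5 uM) added 1 h before LPS (250 ng/mL) and ATP (1.25 mM) stimulation; lower signal means less secretion.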
# Gal4-VP16 FLuc – Gal4-VP16 reporter inhibition counter-screen | 3.5% of 310,000 active | Drosophila S2 Gal4-VP16 UAS-luciferase, luminescence, 20 h | Potency, µM (titrated, usually from 53.6 µM), inactives show at the highest dose activity, negative = inhibition, actives largely listed as inhibitors;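 note: Gal4-VP16 expression switched on by copper sulfate through the metallothionein promoter; potency is the fitted concentration of half-maximal effect; % is set by controls: 0 for no effect and ±100 for the full control effect; nearly all actives have a fitted effect of over 50% in size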
# RORg inh – ROR gamma (mouse) transcription inhibition | P51450 | Drosophila S2 Gal4-RORgamma UAS-luciferase reporter, 20 h | Potency, µM (doses to about 53.6 µM), without a hit: at the top dose activity change, negative = inhibition, hits mostly inhibitors | 5.4% of 310,000 active; note: potency is the fitted concentration of half-maximal effect; % is set by controls: 0 for no effect and ±100 for the full control effect; nearly all actives have a fitted effect of over 60% in size
# Target sequence (P51450 whole entry, looked up, the tested form may be a part): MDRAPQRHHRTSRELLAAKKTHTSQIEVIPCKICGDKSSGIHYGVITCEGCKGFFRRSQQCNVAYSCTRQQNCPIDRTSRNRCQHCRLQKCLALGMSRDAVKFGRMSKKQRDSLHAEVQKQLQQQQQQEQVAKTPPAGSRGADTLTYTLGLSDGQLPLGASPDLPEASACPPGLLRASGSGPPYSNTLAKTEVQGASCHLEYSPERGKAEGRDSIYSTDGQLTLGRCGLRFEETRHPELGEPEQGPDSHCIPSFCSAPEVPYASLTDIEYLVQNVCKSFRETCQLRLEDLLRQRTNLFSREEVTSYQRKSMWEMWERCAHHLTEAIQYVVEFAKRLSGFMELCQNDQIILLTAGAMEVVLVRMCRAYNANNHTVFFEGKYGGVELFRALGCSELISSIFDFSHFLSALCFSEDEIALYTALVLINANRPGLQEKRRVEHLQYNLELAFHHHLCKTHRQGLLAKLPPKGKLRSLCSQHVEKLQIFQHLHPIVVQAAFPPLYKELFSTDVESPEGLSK
#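 Stable Schneider cell line, Gal4 DNA-binding domain fused to ROR gamma, UAS-luciferase. Cmpd 1 hr RT → CuSO4 700 uM final → 20 hr RT → luciferase reagent 10 min → luminescence.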
# MCF10A rerep – induces DNA re-replication in MCF 10a normal breast cells | MCF 10A DNA re-replication, Hoechst nuclear intensity, 48 h | Potency, µM (top dose mostly 46.1 µM), inactives show at the highest dose activity, positive = re-replication, hits mostly activators | 2.9% of 350,000 active; note: potency is the fitted concentration of half-maximal effect; % of control where 0% means no effect; nearly all actives have a fitted effect of over 50% in size
# Numbers without * were called inactive; ? = inconclusive; nt = no result given; [ ] = another dose, or the depositor's remark. Unless noted, calls come from the whole dose curve; as a rule, active = well fitted curve in the direction sought with a large enough effect; inconclusive = small, poorly fitted or top-dose-only effect, or another doubt; inactive = no such curve, though single readings can be large; an effect the other way counts as inactive or inconclusive.
SMILES,SW480 rereplic,IL1B secr inh,Gal4-VP16 FLuc,RORg inh,MCF10A rerep
CCOC(=O)CSC1=C(C#N)C(c2ccccc2OC)CC(=O)N1 (stereo not given),18.4µM*,41.4,3.9%,4.1%,5.17µM*
CCOC(=O)C1CCCN1C(=O)C1(NC(C)=O)CCCC1 (stereo not given),3.5%,-4.2,nt,nt,0.1%
COCCCn1c(SCCc2ccccc2)nc2cc(OC)c(OC)cc2c1=N,-14.0%,-17.2,8.8%,3.5%,7.31µM*
CN(C(=S)NC(=O)c1ccc(Cl)cc1)C1CCCCC1,1.7%,19.5,0.794µM*,0.316µM*,7.6%
CCOC(=O)CN1C(=O)S/C(=C/c2ccc(N3CCCCC3)o2)C1=O,0.0%,-0.8,-8.2%,-6.1%,0.9%
O=C(C[C@@H]1C/C=C\CCC(=O)O[C@H](c2ccccc2)CNC1=O)N[C@H](CO)Cc1ccccc1,-6.0%,5.0,nt,nt,6.2%
O=C(COc1cc(F)ccc1[N+](=O)[O-])Nc1ccc(N2CCOCC2)cc1,2.2%,-24.2,-10.6%,7.2%,0.9%
CC(C)C[C@H]1CNC(=S)N1CC1CCCN1C[C@H](Cc1ccccc1)N1C[C@H](Cc2ccc(O)cc2)N(CC2CCCCCC2)C1=S (stereo not given in full),?,-67.4*,nt,nt,-0.2%
CCOC(=O)/C=C/S(=O)(=O)c1ccc(NC(C)=O)cc1,2.59µM*,-95.4*,3.55µM*,3.55µM*,2.31µM*
O=C(NC(=S)Nc1ccccc1N1CCOCC1)c1ccc([N+](=O)[O-])cc1,1.2%,0.0,?,8.91µM*,10.4%
Cc1ccc(C(=O)N/N=C/c2c(O)ccc3ccccc23)cn1,24.7%,95.5,7.08µM*,5.01µM*,24.2%
C/C(=N\NC(=S)NCC(C)(C)C)c1cc(F)cc(F)c1O,-63.3%,-109.7*,3.98µM*,2.82µM*,5.0%
COC(=O)C1=C(C)N(Cc2ccccc2)C2=C3C(=O)OCCC3[C@@](O)(C(=O)OC)C(=O)N2C1c1ccccc1 (stereo not given in full),nt,nt,-7.4%[10 µM],-17.7%[10 µM],nt
CCn1c2ccc(/C(C)=N\O)cc2c2cc(/C(C)=N\O)ccc21,-4.8%,-5.5,-8.3%,-27.2%,0.7%
c1ccc2c(c1)nc(N1CCOCC1)c1c3ccccc3[nH]c21,?,-5.2,-16.4%,?,3.66µM*
NC(=O)c1nsc(C(=O)N(c2ccccc2)C(C(=O)NCc2ccc(F)cc2)c2ccc(O)cc2)c1N (stereo not given),?,-18.9,-0.7%,-2.2%,13µM*
CNC(=O)c1c(NC(=O)c2nc3ccccc3s2)sc2c1CCC2,nt,nt,8.91µM*,7.08µM*,nt
CC(C)CNC(=S)NC1CC2CCCC(C1)N2Cc1cccs1 (stereo not given),0.5%,-17.5,-28.2%,11.2µM*,-9.1%
CCOc1ccc(C(=O)C(CN2CCOCC2)c2ccccc2)cc1 (stereo not given),5.17µM*,-95.0*,?,?,7.31µM*
CCc1nc2ccc(C(=O)N3CCN(C(=O)c4ccco4)CC3)cn2c1N(C)C(=O)COc1ccccc1,nt,-21.2,nt,nt,nt
Cc1cccc(Nc2nnc(SC/C(O)=C(\C#N)c3nc4ccccc4[nH]3)s2)c1C,?,14.4,-10.8%,?,13µM*
COc1ccc(CC(N)c2csc(NC(=O)c3ccc(F)cc3)n2)cc1 (stereo not given),nt,-54.1*,nt,nt,nt
Nc1ncn(C2C[C@H](O)[C@@H](CO)O2)c(=O)n1 (stereo not given in full),?,nt,-5.5%,-0.3%[10 µM],13.4%
COc1cccc(/C=N/Nc2ncnc3scc(-c4ccccc4)c23)c1OC,?,-66.8*,3.16µM*,3.98µM*,?
CC(C)c1ccc(/C=C2\C(=O)N(CCN3CCOCC3)C(=S)N2C)cc1,26.3%,-94.3*,3.9%,?,?
SMILES,SW480 rereplic,IL1B secr inh,Gal4-VP16 FLuc,RORg inh,MCF10A rerep
S=c1[nH]nc2sc3ccccc3n12,-1.4%,52.2,nt,nt,-14.5%
Cn1cc(/C=C(\C#N)C(=O)Nc2cccc([N+](=O)[O-])c2)c2ccccc21,?,-26.4,9.8%,-8.0%,9.2µM*
O=C(NC(=S)Nc1ccccc1N1CCCC1)c1ccc([N+](=O)[O-])cc1,5.6%,-20.6,0.112µM*,0.0501µM*,3.0%
COc1ccc(CC(=O)N2CCN(c3ccccn3)CC2)cc1OC,12.9%,13.2,2.1%,10.8%,-2.5%
c1ccc(CN2CCN(C(c3ccccc3)c3nnnn3Cc3ccccc3)CC2)cc1 (stereo not given),5.4%,-58.4*,2.6%,40.2%,23.4%
C/C(=N\NC(=O)c1ccc2c(c1)OCO2)c1ccc(NC(=O)CCCC(=O)O)cc1,0.6%,0.2,-0.2%,-27.8%,4.7%
Cc1cc(C)c(OCC(=O)Nc2nnc(C3CC3)s2)c(C)c1,1.3%,0.9,nt,nt,-0.5%
COc1cc(NC(=O)C2CC(c3ccccc3Cl)=NO2)cc(OC)c1OC (stereo not given),-19.9%,-11.3,15.8µM*,?,2.1%
COc1ccc(N(C(=O)Cn2nnc3ccccc32)C2(C(=O)NC3CCCC3)CCCCC2)cc1,20.4%,-57.6*,2.1%,19.9%,-4.5%
CN(c1ccccc1)c1ncccn1,-5.8%,13.3,nt,nt,-5.4%
N#C/C(=C/c1ccc([N+](=O)[O-])cc1)C(N)=O,0.4%,-5.3,5.8%,24.8%,0.8%
CC(C)CNC(=S)NC1CC2CCCC(C1)N2Cc1ccco1 (stereo not given),1.2%,-9.6,0.0%,-9.1%,-11.5%
CC(=O)N1CCN(c2ccc([N+](=O)[O-])c(NCc3cccnc3)c2)CC1,1.0%,16.0,5.5%,8.0%,-3.2%
COc1cccc(-c2cnc(C(O)c3ccc(C(C)(C)C)cc3)[nH]2)c1 (stereo not given),nt,-26.5,nt,nt,nt
Cc1cccc(-c2cc3nc(-c4ccccc4)cc(N4CCC5(CC4)OCCO5)n3n2)c1,?,-26.7,5.6%,?,12.0%
O=C(OCc1ccccc1)N1CCC2CC1c1ccc(N3CCN(Cc4ccc5c(c4)OCO5)CC3)cc12 (stereo not given),nt,-13.2,nt,nt,nt
Cc1nn(-c2ccccc2)c(N)c1N=Nc1ccccc1,?,-68.3*,-6.4%,-37.7%,?
CC(c1ccon1)N(C)C(=O)CCc1nnc(C2(c3ccc(Cl)cc3)CCC2)o1 (stereo not given),3.7%,-5.1,-6.8%,19.5%,0.581µM*
COc1ccc(/C=N/OCC(=O)N=Nc2c(O)[nH]c3ccc(Br)cc23)cc1,1.0%,-13.3,1.7%,31.9%,23.9%
O=C(NC(Cc1ccccc1)C(=O)N1CCN(c2ccccc2O)CC1)c1ccccc1 (stereo not given),-396.5%,-8.4,nt,nt,?
Cc1ccc(O)c(N=NC2=C(O)CC(C)(C)CC2=O)c1,16.3%,45.8,8.91µM*,7.94µM*,?
CC(=O)OC[C@H]1O[C@@H](O/N=C\[C@@H](C)[C@H](OCc2ccccc2)C(C)C)[C@H](OC(C)=O)[C@@H](OC(C)=O)[C@H]1OC(C)=O,nt,nt,-0.7%[10 µM],12.4%[10 µM],nt
CC(CN1CCN(CC(C)C(=O)c2ccccc2)CC1)C(=O)c1ccccc1 (stereo not given),1.6%,1.8,nt,nt,7.2%
CC(C)c1ccccc1NC(=S)NC(=O)C1CCCCC1,-1.0%,70.8,nt,nt,-0.9%
Cc1c(C(=O)N/N=C/c2ccc(O)c(Br)c2)sc(N)c1C#N,2.0%,-96.3*,10.6%,?,?
NC(=O)N/N=C/c1cn(CC(=O)Nc2ccc(F)cc2)c2ccccc12,-15.5%,nt,-5.3%,32.0%,-33.4%
CCOc1ccccc1N=Nc1c(C)[nH]n(C(N)=S)c1=O,-6.3%,11.9,1.26µM*,0.447µM*,1.0%
